# Laboratory results from PubChem BioAssay (Tox21).
# Inconclusive results are not listed. Calls of active or inactive are those of the source. Unless noted, calls come from the whole dose curve.
# Assay: qHTS assay to identify small molecule agonists of the endoplasmic reticulum stress response signaling pathway (AID 1159516; active = well fitted activation curve with a large enough effect in the signal ratio in the repeat runs, not every such curve was filed as active; the % refers to the signal ratio)
# Details: ESRE-bla HeLa, ER stress beta-lactamase reporter, 5 h; series mostly up to 61 µM
# Outline: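 For this screen, HeLa cells stably carrying beta-lactamase under the ER stress response element received test compounds, positive controls or DMSO for 5 hr at 37 C; B/G FRET substrate was then added and dual-wavelength emission recorded.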
row,Structure (SMILES),outcome
1,Cc1cc(S(=O)(=O)O)ccc1N=Nc1c(O)ccc2ccccc12,inactive
2,CCCc1c(OCCCOc2ccc(OCC(=O)O)cc2)ccc(C(C)=O)c1O,inactive
3,COC(=O)Nc1nc2ccc(C(=O)c3cccs3)cc2[nH]1,inactive
4,CCc1c2c(nc3ccc(OC(=O)N4CCC(N5CCCCC5)CC4)cc13)-c1cc3c(c(=O)n1C2)COC(=O)[C@]3(O)CC,inactive
5,C1COCO1,inactive
6,CN(C)CCOC1=Cc2ccccc2Sc2ccc(Cl)cc21,inactive
7,CCOC(=O)CC(=O)C(=O)OCC,inactive
8,Cc1ccc(Nc2nccc(N(C)c3ccc4c(C)n(C)nc4c3)n2)cc1S(N)(=O)=O,inactive
9,O=C(N[C@@H](c1ccccc1)[C@@H]1CCCCN1)c1cccc(C(F)(F)F)c1Cl,inactive
10,O=C(N/N=C/c1ccc([N+](=O)[O-])o1)c1ccc(O)cc1,inactive
11,CC(C)CCCCCCOC(=O)CCCCC(=O)OCCCCCCC(C)C,inactive
12,CCNC(=O)N1CCN(CCCC(c2ccc(F)cc2)c2ccc(F)cc2)CC1,inactive
13,C[C@]12CCC(=O)C=C1C=C[C@@H]1[C@@H]2CC[C@@]2(C)[C@H]1CC[C@@]21CCC(=O)O1,inactive
14,CCc1cccc(N(C)C(N)=Nc2cccc3ccccc23)c1,inactive
15,CCCCC(=O)O[C@]1(C(=O)CO)CC[C@H]2[C@@H]3CCC4=CC(=O)CC[C@]4(C)[C@H]3[C@@H](O)C[C@@]21C,inactive
16,CCC1(C)CC(=O)NC1=O (stereo not given),inactive
17,CCCCCC=CCC=CCCCCCCCC(=O)OCC,inactive
18,CC(=O)[C@H]1CC[C@H]2[C@@H]3C=CC4=CC(=O)CC[C@@]4(C)[C@@H]3CC[C@]12C,inactive
19,O=C1NCCN1,inactive
20,C=CCNc1nc(NCC=C)nc(N2CCN(C(c3ccc(F)cc3)c3ccc(F)cc3)CC2)n1,inactive

row,Structure (SMILES),outcome
1,COC(=O)CC(=O)C(C)(C)C,inactive
2,C=CCOC(=O)/C=C\C(=O)OCC=C,inactive
3,CCC(C(=O)OCCN(CC)CC)c1ccccc1 (stereo not given),inactive
4,CN(C(=O)C(Cl)Cl)c1ccc(OC(=O)c2ccco2)cc1,inactive
5,CCOC(=O)c1ccccc1C,inactive
6,C[N+](C)(C)CCOC(N)=O,inactive
7,CO/N=C1\CN(c2nc3c(cc2F)c(=O)c(C(=O)O)cn3C2CC2)CC1CN (stereo not given),inactive
8,CN1C(=O)CC(C)(c2ccccc2)C1=O (stereo not given),inactive
9,NC(=O)Cn1c(=O)cc(CCN2CCN(c3nccc4sccc34)CC2)c2ccc(F)cc21,inactive
10,CC(=O)[C@H]1CC[C@H]2[C@@H]3C[C@H](C)C4=CC(=O)CC[C@]4(C)[C@H]3[C@@H](O)C[C@]12C,inactive
11,COc1cc2c(cc1OC)-c1cc(=Nc3c(C)cc(C)cc3C)n(C)c(=O)n1CC2,inactive
12,O=C(CCC1CCN(Cc2ccccc2)CC1)c1ccc2c(c1)NCCCC2,inactive
13,Cc1occc1C(=O)Nc1ccc(C(=O)N2CCC(F)(F)/C(=C\C(=O)N3CCC(N4CCCCC4)CC3)c3ccccc32)cc1,inactive
14,CCCCCCCCCCOS(=O)(=O)O,inactive
15,CC(CCc1ccc2c(c1)OCO2)NN (stereo not given),inactive
16,CCOC(=O)OCC,inactive
17,Cc1cnc(C)c(C)n1,inactive
18,COc1ccc([C@@H]2Sc3ccccc3NC(=O)[C@@H]2O)cc1,inactive
19,CC(C)C(=O)O,inactive
20,CCOC(=O)/C=C/C(=O)O,inactive

# Assay: qHTS assay to identify small molecule agonists of the endoplasmic reticulum stress response signaling pathway - cell viability counter screen (AID 1159517); note: nearly all actives have a fitted effect of over 50% in size
# Details: ESRE-bla HeLa viability, CellTiter-Glo luminescence, 5 h; series mostly up to 61 µM
# Outline: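 Cpd-treated ESRE-bla HeLa (5 hr, 37 C) → LiveBLAzer 2 hr RT → CellTiter-Glo 30 min RT → luminescence.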
row,Structure (SMILES),outcome
1,Cc1cc(S(=O)(=O)O)ccc1N=Nc1c(O)ccc2ccccc12,inactive
2,CCCc1c(OCCCOc2ccc(OCC(=O)O)cc2)ccc(C(C)=O)c1O,inactive
3,COC(=O)Nc1nc2ccc(C(=O)c3cccs3)cc2[nH]1,inactive
4,CCc1c2c(nc3ccc(OC(=O)N4CCC(N5CCCCC5)CC4)cc13)-c1cc3c(c(=O)n1C2)COC(=O)[C@]3(O)CC,inactive
5,C1COCO1,inactive
6,CN(C)CCOC1=Cc2ccccc2Sc2ccc(Cl)cc21,inactive
7,CCOC(=O)CC(=O)C(=O)OCC,inactive
8,Cc1ccc(Nc2nccc(N(C)c3ccc4c(C)n(C)nc4c3)n2)cc1S(N)(=O)=O,inactive
9,O=C(N[C@@H](c1ccccc1)[C@@H]1CCCCN1)c1cccc(C(F)(F)F)c1Cl,inactive
10,O=C(N/N=C/c1ccc([N+](=O)[O-])o1)c1ccc(O)cc1,inactive
11,CC(C)CCCCCCOC(=O)CCCCC(=O)OCCCCCCC(C)C,inactive
12,CCNC(=O)N1CCN(CCCC(c2ccc(F)cc2)c2ccc(F)cc2)CC1,inactive
13,C[C@]12CCC(=O)C=C1C=C[C@@H]1[C@@H]2CC[C@@]2(C)[C@H]1CC[C@@]21CCC(=O)O1,inactive
14,CCc1cccc(N(C)C(N)=Nc2cccc3ccccc23)c1,inactive
15,CCCCC(=O)O[C@]1(C(=O)CO)CC[C@H]2[C@@H]3CCC4=CC(=O)CC[C@]4(C)[C@H]3[C@@H](O)C[C@@]21C,inactive
16,CCC1(C)CC(=O)NC1=O (stereo not given),inactive
17,CCCCCC=CCC=CCCCCCCCC(=O)OCC,inactive
18,CC(=O)[C@H]1CC[C@H]2[C@@H]3C=CC4=CC(=O)CC[C@@]4(C)[C@@H]3CC[C@]12C,inactive
19,O=C1NCCN1,inactive
20,C=CCNc1nc(NCC=C)nc(N2CCN(C(c3ccc(F)cc3)c3ccc(F)cc3)CC2)n1,inactive

row,Structure (SMILES),outcome
1,COC(=O)CC(=O)C(C)(C)C,inactive
2,C=CCOC(=O)/C=C\C(=O)OCC=C,inactive
3,CCC(C(=O)OCCN(CC)CC)c1ccccc1 (stereo not given),inactive
4,CN(C(=O)C(Cl)Cl)c1ccc(OC(=O)c2ccco2)cc1,inactive
5,CCOC(=O)c1ccccc1C,inactive
6,C[N+](C)(C)CCOC(N)=O,inactive
7,CO/N=C1\CN(c2nc3c(cc2F)c(=O)c(C(=O)O)cn3C2CC2)CC1CN (stereo not given),inactive
8,CN1C(=O)CC(C)(c2ccccc2)C1=O (stereo not given),inactive
9,NC(=O)Cn1c(=O)cc(CCN2CCN(c3nccc4sccc34)CC2)c2ccc(F)cc21,inactive
10,CC(=O)[C@H]1CC[C@H]2[C@@H]3C[C@H](C)C4=CC(=O)CC[C@]4(C)[C@H]3[C@@H](O)C[C@]12C,inactive
11,COc1cc2c(cc1OC)-c1cc(=Nc3c(C)cc(C)cc3C)n(C)c(=O)n1CC2,inactive
12,O=C(CCC1CCN(Cc2ccccc2)CC1)c1ccc2c(c1)NCCCC2,inactive
13,Cc1occc1C(=O)Nc1ccc(C(=O)N2CCC(F)(F)/C(=C\C(=O)N3CCC(N4CCCCC4)CC3)c3ccccc32)cc1,inactive
14,CCCCCCCCCCOS(=O)(=O)O,inactive
15,CC(CCc1ccc2c(c1)OCO2)NN (stereo not given),inactive
16,CCOC(=O)OCC,inactive
17,Cc1cnc(C)c(C)n1,inactive
18,COc1ccc([C@@H]2Sc3ccccc3NC(=O)[C@@H]2O)cc1,inactive
19,CC(C)C(=O)O,inactive
20,CCOC(=O)/C=C/C(=O)O,inactive
